For 10 compounds, Potency results are on record in PubChem BioAssay AID1347043 (National Center for Advancing Translational Sciences (NCATS), 2019).

Among all 76,000 compounds or so, about 1,900 (2.5%) were called active. Not shown: some 5% with an inconclusive outcome. The call rests on the fitted dose curve; in most records, active means well fitted inhibition curve with a large enough effect; inconclusive means small, poorly fitted or top-dose-only effect; inactive means flat fitted curve, though single readings scatter. The entries come from a sample that favours actives as a whole. A call without a number means that no potency is given here.

Sequence of Luciferin 4-monooxygenase (Photinus pyralis) (P08659 whole entry, looked up): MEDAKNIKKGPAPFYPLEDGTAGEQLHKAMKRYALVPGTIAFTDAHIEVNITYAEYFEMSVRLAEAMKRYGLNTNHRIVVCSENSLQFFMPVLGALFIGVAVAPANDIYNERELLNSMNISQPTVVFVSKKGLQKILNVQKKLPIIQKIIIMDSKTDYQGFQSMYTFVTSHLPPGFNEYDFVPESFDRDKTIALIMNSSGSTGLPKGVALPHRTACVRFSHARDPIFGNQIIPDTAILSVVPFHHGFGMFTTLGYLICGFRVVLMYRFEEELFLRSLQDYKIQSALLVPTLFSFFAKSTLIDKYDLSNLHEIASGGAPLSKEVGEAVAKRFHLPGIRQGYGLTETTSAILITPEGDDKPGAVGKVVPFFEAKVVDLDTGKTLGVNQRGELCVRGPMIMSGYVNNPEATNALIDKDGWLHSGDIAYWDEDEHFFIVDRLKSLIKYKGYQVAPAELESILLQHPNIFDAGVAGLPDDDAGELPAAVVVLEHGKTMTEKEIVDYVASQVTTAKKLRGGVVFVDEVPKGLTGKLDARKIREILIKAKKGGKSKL

This assay has as its target Luciferin 4-monooxygenase (Photinus pyralis) (UniProt P08659). The assay can be described thus: Firefly luciferase inhibition profiling of diverse chemical library using quantitative high-throughput screening. Further: nearly all actives have a fitted effect of over 65% in size. To be noted: purified P. pyralis luciferase, luminescence, biochemical; series mostly up to 172 µM. From the text:
Firefly (Photinus pyralis) luciferase is one of the most commonly used transcriptional reporters for a number of reasons. It is considered one of the more dynamically responsive reporters - that is, responsive to changes in reporter transcription - as it requires no post-translational modifications and is enzymatically active directly after protein synthesis (Wood, 1998). Additionally, the half-life of the luciferase protein is short relative to other reporter-gene products (Wood, 1995). Whereas reporters with long half-lives potentially allow for increased signal due to accumulation of reporter-gene product, once accumulated in the cell, dynamic changes in reporter-gene expression may be difficult to detect(Fan and Wood, 2007; Almond et al., 2004). It has been shown that wild-type P. pyralis luciferase has a half-life of approximately four hours in mammalian cells (Thompson et al., 1991). Firefly luciferase reporter-gene assays are also generally considered one of the most sensitive assay types (Wood, 1995; Wood, 1998). Although light produced in a bioluminescence reaction is of lower intensity than that produced during fluorescence emission, this is offset by little to no background light inherent to luminescent assays. Thus the luciferase reporter can be expressed at much lower levels than fluorescent proteins while still providing robust signal. However, it was initially observed, in 1991, by Thompson et al., that compounds that resemble the substrates of firefly luciferase (FLuc) can act as competitive inhibitors of the enzyme, and that these compounds, upon interaction with luciferase in the cell, can actually stabilize the protein and increase its half-life. Accumulated intracellular FLuc protein can be measured as an increase in luminescence signal, upon addition of detection reagents (which contain high concentrations of FLuc substrates) commonly used in high-throughput screening. In cell-based reporter gene assays that use FLuc as the reporter gene to quantitate the potential influence of a given compound against the target biology, this apparent increase in luminescence can mistakenly be interpreted as identification of a compound that is active against the target of interest. FLuc inhibitory compounds that stabilize the FLuc protein will give an identical read-out, making it difficult to distinguish compounds that are active against the target from those active against FLuc. In summary, the results generated here constitutes a valuable resource for the scientific community and provides insight on identifying compounds with inhibitory activity for the commonly-used reporter, firefly luciferase. References: -Almond, B., Zdanovsky, A., Zdanovskaia, M., Ma, D., Stecha, P., Paguio, A., Garvin, D., and Wood, K. (2004). Introducing the Rapid Response Reporter Vectors. Promega Notes 87, 18-22. -Fan, F., and Wood, K.V. (2007). Bioluminescent assays for high-throughput screening. Assay Drug Dev Technol 5, 127-136. -Thompson, J.F., Hayes, L.S., and Lloyd, D.B. (1991). Modulation of firefly luciferase stability and impact on studies of gene regulation. Gene 103, 171-177. -Wood, K.V. (1998). The chemistry of bioluminescent reporter assays. Promega Notes 65, 14-20. -Wood, K.V. (1995). Marker proteins for gene expression. Curr Opin Biotechnol 6, 50-58.
Reagents: 50mM Tris acetate, pH 7.5; 10mM Mg acetate; 10uM D-luciferin (Sigma #L9504); 10uM ATP; 0.01% Tween-20; 0.05% BSA; 10nM P. pyralis luciferase (Sigma #L9506) Control compounds used were two known firefly luciferase inhibitors (compounds (2) and (5) in Auld et al., 2010), and DMSO. Assay Summary: Three microliters containing firefly luciferase substrates in buffer (final concentrations: 50mM Tris acetate, pH 7.5, 10mM Mg acetate, 0.01% Tween-20, 0.05% BSA, 10uM D-luciferin, and 10uM ATP) are dispensed into each well of a Greiner white, solid-bottom 1536-well format plate using a flying reagent dispenser (FRD). […]
`COc1cccc(Nc2cc3c(cn2)CN(C)CCN3C)c1`: the Potency is 39.8 µM (active).

Regarding `C=CCN(C)C[C@H]1CN2CC[C@H]1C[C@@H]2CNC(=O)Nc1cccc(SC)c1`, the Potency entry was “inactive”.

As for `C#C[C@H]1CN2CC[C@H]1C[C@@H]2COC(=O)Nc1cc(OC)cc(OC)c1`, the Potency entry is “inactive”.

As to `Cc1ccc(C(=O)NC[C@H]2C[C@@H]3CCN2C[C@@H]3c2cc(-c3ccco3)nc(C)n2)cc1`, the Potency result was “inactive”.

On to `COc1ccc(C(=O)NC[C@H]2C[C@@H]3CCN2C[C@@H]3c2cc(-c3ccccc3)nn2C)cc1`, for which the Potency result was “inactive”.

For `Cc1ccc(C(=O)N2[C@H]3CC[C@@H]2c2cnc(-c4ccccc4)nc2C3)c(C)c1`, the Potency was 20 µM (active).

Consider `O=C(Nc1ccccc1)N1C[C@@H]2C[C@H](C1)c1c(-c3ccc(Cl)cc3)ccc(=O)n1C2`, for which the Potency entry was “inactive”.

In the case of `COc1cc2c(cc1OCc1ccncc1)NC(=O)C21CCN(c2ncc(F)cn2)CC1`, the Potency entry is “inactive”.

As to `Cc1cccc(C(=O)N2[C@H]3CC[C@@H]2c2cnc(-c4ccccc4)nc2C3)c1`, the Potency entry was “inactive”.

Take `COc1ccc(C(=O)N2[C@H]3CC[C@@H]2c2cnc(-c4ccccc4)nc2C3)c(OC)c1`: the Potency result was “inactive”.
